Experimental data from PubChem BioAssay (NCATS).
Results filed as inconclusive are left out. Calls of active or inactive are those of the source. Calls come from the whole dose curve; as a rule, active = well fitted inhibition curve with a large enough effect; inconclusive = small, poorly fitted or top-dose-only effect; inactive = flat fitted curve, though single readings scatter.

Legend:
CRL-7250 = normal cell line; assay: Cytotoxic Profiling of Annotated Libraries Using Quantitative High-Throughput Screening (AID 1296008); details: Five cell lines viability, CellTiter-Glo ATP luminescence, 48-72 h; max response: active compounds read low; for max response: % is set by controls: 0 for no effect and ±100 for the full control effect
Summary of the method: (§1)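 Cells exposed to compounds for 48 or 72 hr at 37 degrees Celsius. Viability read as ATP-coupled luminescence with CellTiter-Glo after 10 min at room temperature.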

HaCat [1] = assay: as above; details: Five cell lines viability, CellTiter-Glo ATP luminescence, 48-72 h; max response: active compounds read low
Summary of the method: as §1

KB-3-1 = assay: as above; details: Five cell lines viability, CellTiter-Glo ATP luminescence, 48-72 h; max response: active compounds read low
Summary of the method: as §1

NIH3T3 = assay: as above; details: Five cell lines viability, CellTiter-Glo ATP luminescence, 48-72 h; max response: active compounds read low
Summary of the method: as §1

HACAT [2] = assay: qHTS assay to identify novel small-molecules to repurpose for Merkel cell carcinoma treatment (AID 1296009); details: MCC and control cell lines, CellTiter-Glo viability, 72 h; at 44.8 µM (top of the series) unless noted
Summary of the method: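 Cells were incubated with compound for 72 hr at 37 degree celsius before CellTiter-Glo addition. Luminescence was normalized with no-cell wells as full cytotoxicity and DMSO as baseline.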

Measured: max response
Note: nearly all actives have a fitted effect of over 60% in size.

Cc1[nH]c2ccccc2c1CCNC(=O)c1cccs1
inactive: CRL-7250 -14.1% | HaCat [1] | KB-3-1 | NIH3T3 0.258% | HACAT [2]

C=CC(=O)N1CC(N2CCN(C(=O)CNc3cc(C4CC4)c(Cl)cc3O)CC2)C1
inactive: all assays above

CN1CCC(c2cn(C)c3ccc(OS(=O)(=O)c4c(F)cccc4F)cc23)CC1
inactive: CRL-7250 | HaCat [1] | KB-3-1 -7.12% | NIH3T3 3.31% | HACAT [2]

CC(=O)O[C@@H]1CC2C(C)(C)C(=O)C=C[C@]2(C)C2CC[C@@]3(C)[C@H](c4ccoc4)OC(=O)[C@H]4O[C@]43[C@@]21C (stereo not given in full)
inactive: CRL-7250 | HaCat [1] | KB-3-1 | NIH3T3 -4.81% | HACAT [2] inactive [at 17.4 µM]

CC1(C)Oc2ncnc(N)c2N=C1c1ccc(C23CCC(CC(=O)O)(CC2)CC3)cc1
inactive: CRL-7250 1.74% | HaCat [1] | KB-3-1 -2.56% | NIH3T3 -15.7% | HACAT [2]

CC1=CC2/C=C(\C)CCC(O)C/C=C/C(=O)OC23C(=O)NC(CC(C)C)C3C1C (stereo not given)
inactive: CRL-7250 -1.17% | HaCat [1] | KB-3-1 | NIH3T3 | HACAT [2] inactive [at 17.4 µM]

O=C1COC2(CCN(S(=O)(=O)c3ccc(-c4ccc5cccnc5c4)cc3)CC2)CN1C1CC1
inactive: CRL-7250 -2.24% | HaCat [1] | KB-3-1 7.72% | NIH3T3 -10.8% | HACAT [2]

COc1ccc(NC(=O)c2ccc(-c3ccc(-c4nnc(C)o4)cc3C)cc2)cc1N1CCN(C)CC1
inactive: CRL-7250 2.13% | HaCat [1] inactive; activator | KB-3-1 2.03% | NIH3T3 -14.5% | HACAT [2] inactive; activator
